DT40 TDP1 CPT: growth inhibition of DT40 Tdp1-/-;hTDP1 cells with camptothecin (screen for TDP1 inhibitors); Potency, µM (series often up to 46.2 µM), for inactives: top-dose activity change, negative = growth inhibition, most hits filed as inhibitors; hit rate 12% among 420,000; chicken DT40 Tdp1-/-;hTDP1 cells + 20 nM CPT, ATP luminescence, 48 h; note: potency is the fitted concentration of half-maximal effect; nearly all actives have a fitted effect of over 55% in size
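Chicken DT40 Tdp1-/- cells stably complemented with human TDP1 were seeded at 400 cells/well in medium containing 20 nM camptothecin, exposed to pin-transferred compounds, and grown at 37 °C for at least 48 hr. Viability was read as ATP luminescence.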
HT1080NT lethal: kills 2HG-producing HT-1080-NT fibrosarcoma cells; HT-1080-NT fibrosarcoma viability, CellTiter-Glo ATP luminescence, 48 h; Potency, µM (titrated, usually from 46.1 µM), for inactives: top-dose activity, negative = less viability, actives largely listed as cytotoxic; hit rate 1.6% among 360,000; AID 686970;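 note: NT is the 2HG producing partner of a matched IDH1 knockdown line; potency is the fitted concentration of half-maximal effect; 0% = DMSO-treated cells and -100% = media-only wells without cells; nearly all actives have a fitted effect of over 55% in size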
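HT-1080-NT fibrosarcoma cells (2HG-overproducing), 750 cells/well in RPMI with 5% FBS, dosed after 2 h and incubated 48 h at 37C. CellTiter-Glo luminescence normalized to DMSO and no-cell wells; concentration-response curves fitted and classed.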
TDP1 cell noCPT: qHTS for Inhibitors of human tyrosyl-DNA phosphodiesterase 1 (TDP1): qHTS in cells in absence of CPT; DT40 Tdp1-/- hTDP1 cells, no CPT, ATP luminescence, 48 h; Potency, µM (series often up to 46.2 µM), without a hit: at the top dose activity change, negative = growth inhibition, hits mostly inhibitors; hit rate 15% among 420,000; AID 686978, 2013; note: potency is the fitted concentration of half-maximal effect; nearly all actives have a fitted effect of over 55% in size
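Stably hTDP1-transfected Tdp1-null chicken DT40 cells were treated with library compounds minus camptothecin and grown for at least 48 hr at 37 °C, after which cellular ATP was quantified by luminescence.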
IL-1B inflam inh: inhibitors of inflammasome signaling (IL-1 beta secretion); hit rate 4.7% among 360,000; activity change, % at 57.5 µM; THP-1 LPS/ATP IL-1B secretion, AlphaLISA, 16 h; active compounds read low; in the data active = activity change below about -50%; inconclusive = mostly about -30% to -49%
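Secreted IL-1B measured by AlphaLISA bead assay after 16 h compound exposure of THP-1 cells; compounds (final up to 57.5 uM) added 1 h before LPS (250 ng/mL) and ATP (1.25 mM) stimulation; lower signal means less secretion.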
ELG1 repair inh: blocks ELG1-dependent DNA repair in HEK293T cells. HEK293T ELG1-luciferase reporter, luminescence, 16 h; DNA damage induced by 5-fluorouridine. AID 504467. hit rate 2.3% among 330,000. Potency, µM (top dose mostly 46.1 µM), without a hit: at the top dose activity change, negative = inhibition, hits mostly inhibitors; note: potency is the fitted concentration of half-maximal effect; nearly all actives have a fitted effect of over 55% in size
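Reporter activity after DNA damage by 5-fluorouridine is monitored. Compound-treated cells incubate 16 hr at 37 °C, then ONE-Glo is added for 30 min before luminescence reading.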
HT1080 IDH1KD tx: toxicity to HT-1080 IDH1 knockdown cells (counter line); HT-1080 IDH1 knockdown viability, ATP luminescence, 48 h; Potency, µM (doses to about 46.1 µM), inactives show top-dose activity, negative = toxicity, hits mostly cytotoxic; hit rate 2% among 360,000; AID 686971;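 note: potency is the fitted concentration of half-maximal effect; 0% = DMSO wells and -100% = cell-free medium wells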
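Using the IDH1-knockdown HT-1080 line run in the same batch and compound series as the NT line, viability after 48 h at 37 °C was determined by CellTiter-Glo luminescence and expressed as % activity.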
Starred values were filed as active, the others as inactive; [ ] = another dose, or the depositor's remark. Most compounds without a hit are left out; they make up all but 19% or so of the library. Unless noted, calls come from the whole dose curve; as a rule, active = well fitted curve in the direction sought with a large enough effect; inconclusive = small, poorly fitted or top-dose-only effect, or another doubt; inactive = no such curve, though single readings can be large; an effect the other way counts as inactive or inconclusive. Unless noted, % is set by controls: 0 for no effect and ±100 for the full control effect.

What do the screens show for `Cn1cnnc1Sc1ccc(CN2CCOc3ccc(C4=Cc5ccccc5C4)cc3C2)o1`?
DT40 TDP1 CPT: -1%[9.04 µM]; TDP1 cell noCPT: -30%

What do the screens show for `CN(C)c1nc(C=C(C#N)C#N)c(Cl)n1-c1ccc(F)cc1`?
DT40 TDP1 CPT: 4.1µM*; HT1080NT lethal: 7.3µM*; TDP1 cell noCPT: 5.2µM*; IL-1B inflam inh: -97*; ELG1 repair inh: inconclusive; HT1080 IDH1KD tx: 4.6µM*

How did CN1CCN(C(=S)c2cn(Cc3ccc(F)cc3)c3ccccc23)CC1 do in these assays?
DT40 TDP1 CPT: inconclusive; HT1080NT lethal: -16%; TDP1 cell noCPT: inconclusive; IL-1B inflam inh: -9; ELG1 repair inh: -1%; HT1080 IDH1KD tx: -26%

How did CCOC(=O)C1(C)CCN1C(=O)c1cc(C)oc1C (stereo unspecified) do in these assays?
DT40 TDP1 CPT: -13%; HT1080NT lethal: 21%; TDP1 cell noCPT: 0%; IL-1B inflam inh: -9; HT1080 IDH1KD tx: 4%

Results for COc1ccc([C@H]2CC(=O)C=C(c3ccc4cc[nH]c4c3)C2)cc1 ?
DT40 TDP1 CPT: 26µM*; HT1080NT lethal: 2%; TDP1 cell noCPT: 23µM*; IL-1B inflam inh: -7; ELG1 repair inh: inconclusive; HT1080 IDH1KD tx: -3%

What do the screens show for `CCOC(=O)N1CCN(C(=O)C[C@@H]2C[C@@]3(C(=O)OCC)CCCC=C3N(Cc3ccco3)C2=O)CC1`?
DT40 TDP1 CPT: -15%; HT1080NT lethal: 4%; TDP1 cell noCPT: inconclusive; IL-1B inflam inh: -5; HT1080 IDH1KD tx: -1%

How did Cc1ccc(S(=O)(=O)NCCc2sc3nc(-c4ccccc4)nn3c2C)cc1C do in these assays?
DT40 TDP1 CPT: -6%; TDP1 cell noCPT: -29%

What do the screens show for `Cc1ccc(C(=O)N(Cc2cc3cc4c(cc3nc2N2CCOCC2)CCC4)CC2CCCO2)cc1` (stereo unspecified)?
DT40 TDP1 CPT: 1%; TDP1 cell noCPT: -17%

Results for O=C(N/N=C/c1c[nH]c2ccccc12)c1[nH]c2ccc(Br)cc2c1-c1ccccc1 ?
DT40 TDP1 CPT: 5.8µM*; HT1080NT lethal: 7.3µM*; TDP1 cell noCPT: 3.7µM*; IL-1B inflam inh: 151; ELG1 repair inh: 17%; HT1080 IDH1KD tx: 6.5µM*

How did CN(C)c1ccc(/C=N/NC(=O)c2cc(-c3ccc4c(c3)OCO4)n[nH]2)cc1 do in these assays?
DT40 TDP1 CPT: 18µM*; HT1080NT lethal: 5.8µM*; TDP1 cell noCPT: 21µM*; IL-1B inflam inh: 20; ELG1 repair inh: 27%; HT1080 IDH1KD tx: inconclusive

Results for Nc1ncncc1-c1ccc([N+](=O)[O-])cc1 ?
DT40 TDP1 CPT: 16µM*; HT1080NT lethal: 0%; TDP1 cell noCPT: inconclusive; IL-1B inflam inh: -2; ELG1 repair inh: 1%; HT1080 IDH1KD tx: 6%

How did CC(C)[C@H](NC(=O)c1ccccc1)C(=O)OCc1nnc(-c2ccccc2)o1 do in these assays?
DT40 TDP1 CPT: inconclusive; HT1080NT lethal: 15%; TDP1 cell noCPT: 23µM*; IL-1B inflam inh: 34; ELG1 repair inh: 15%; HT1080 IDH1KD tx: 27%

What do the screens show for `CC1CCN(C(=O)Cn2cc(SCC(=O)Nc3ccccc3C(F)(F)F)c3ccccc32)CC1`?
DT40 TDP1 CPT: inconclusive; TDP1 cell noCPT: 21µM*

Results for O=C(O)C(C(O)c1ccc([N+](=O)[O-])cc1)[n+]1ccccc1 (stereo unspecified) ?
DT40 TDP1 CPT: inconclusive; HT1080NT lethal: 2%; TDP1 cell noCPT: -5%; IL-1B inflam inh: 13; ELG1 repair inh: 27%; HT1080 IDH1KD tx: 11%

How did CCOc1cc(N2CCOCC2)c(OCC)cc1NC(=O)Cc1ccccc1 do in these assays?
DT40 TDP1 CPT: -18%; HT1080NT lethal: 18%; TDP1 cell noCPT: inconclusive; IL-1B inflam inh: 12; ELG1 repair inh: -16%; HT1080 IDH1KD tx: 3%

Results for O=C(NCCC(=O)N1CCC2(CC1)NCCc1[nH]cnc12)c1ccc(Br)cc1 ?
DT40 TDP1 CPT: 15%; HT1080NT lethal: 21%; TDP1 cell noCPT: 29%; IL-1B inflam inh: -17; ELG1 repair inh: 2%; HT1080 IDH1KD tx: 10%

What do the screens show for `Cc1occc1C(=O)N/N=C/C1=C(N2CCOCC2)C(=C/c2ccc(Cl)cc2Cl)/CC1`?
DT40 TDP1 CPT: 5.8µM*; HT1080NT lethal: 9%; TDP1 cell noCPT: 7.3µM*; IL-1B inflam inh: -7; HT1080 IDH1KD tx: -1%

Assay outcomes as filed in PubChem BioAssay.
